Assay results as given in PubChem BioAssay.

target: E3 ubiquitin-protein ligase XIAP (Homo sapiens) (UniProt P98170); experiment: XIAP binders, primary screen, biophysical, small-molecule microarray, fluorescence 635 nm (AID 1181); details: small-molecule microarray binding, higher = more signal;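 note: score merges 667 nm emission and signal to noise over triplicate slides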
Sequence (P98170 whole entry, looked up): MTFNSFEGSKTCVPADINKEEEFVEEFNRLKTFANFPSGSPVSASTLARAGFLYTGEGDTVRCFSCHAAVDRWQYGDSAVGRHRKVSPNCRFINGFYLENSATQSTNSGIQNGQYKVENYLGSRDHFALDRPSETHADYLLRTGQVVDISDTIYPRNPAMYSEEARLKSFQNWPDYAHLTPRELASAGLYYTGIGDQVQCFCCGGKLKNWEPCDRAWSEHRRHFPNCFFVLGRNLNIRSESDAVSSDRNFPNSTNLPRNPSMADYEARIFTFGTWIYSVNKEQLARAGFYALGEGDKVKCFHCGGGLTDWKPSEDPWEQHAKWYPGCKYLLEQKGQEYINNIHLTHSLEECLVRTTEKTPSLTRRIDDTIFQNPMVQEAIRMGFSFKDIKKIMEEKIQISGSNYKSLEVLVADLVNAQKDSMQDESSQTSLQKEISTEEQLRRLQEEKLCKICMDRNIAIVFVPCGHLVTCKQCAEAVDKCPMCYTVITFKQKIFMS

Row | Structure (SMILES) | composite z-score
1 | O=C1O[C@@H](c2ccccc2)[C@@H](c2ccccc2)N2[C@@H](c3ccc(O)cc3)[C@]3(C(=O)Nc4ccc(C#CCCO)cc43)[C@@H](C(=O)Nc3nc4ccccc4s3)[C@H]12 | -0.0918
2 | C=CCOC(=O)[C@@H]1[C@H]2C(=O)O[C@H](c3ccccc3)[C@H](c3ccccc3)N2[C@H](c2ccc(OCCOC(=O)[C@H]3C[C@H]4C(=O)N[C@@H](CCCCN(C)C)C(=O)N4[C@H]3c3cccc(OCCO)c3)cc2)[C@@]12C(=O)Nc1ccc(I)cc12 | -0.202
3 | Cc1c(NC(=O)/C(C#N)=C/C=C/c2ccc(N(C)C)cc2)c(=O)n(-c2ccccc2)n1C | 0.0899
4 | O=C1C2C=CC(C(O)c3cc(C(F)(F)F)cc(C(F)(F)F)c3)N(Nc3ccc([N+](=O)[O-])cc3)C2C(=O)N1c1ccccc1 (stereo not given) | 0.29
5 | O=C1NC(=O)C2C1C=CC(C(O)c1cc(C(F)(F)F)cc(C(F)(F)F)c1)N2Nc1ccc(Cl)cc1Cl (stereo not given) | 0.214
6 | CO[C@H]1O[C@H](CO)[C@@H](OC(=O)Nc2ccccc2-c2ccccc2)[C@H](OC(=O)Nc2ccc3c(c2)OCO3)[C@@H]1OC(=O)Nc1ccc2c(c1)OCO2 | 0.227
7 | Cc1ccc(F)cc1S(=O)(=O)N[C@@H]1CCN(Cc2ccc(Oc3ccccc3)cc2)C1 | -0.13
8 | CCOC(=O)C1=CC[C@@H](c2ccccc2)N(S(=O)(=O)c2ccc(C)cc2)C1 | 0.0975
9 | Cc1ccc(S[C@]2(C(=O)NCC(F)(F)F)CC(=O)N(Cc3ccccc3)[C@@H]2c2ccc(CO)cc2)cc1 | 0.4
10 | CC(C)CNC(=O)[C@@H]1c2ccccc2C(=O)N(Cc2cc(F)cc(C(F)(F)F)c2)[C@H]1c1ccc(CO)cc1 | 0.0651
11 | CCN(CC)c1ccc(N2CC=CC34O[C@@H]5/C=C\CCC(C)OC(=O)C5[C@H]3C(=O)N(CCO)[C@@H]4C2=O)cc1 (stereo not given in full) | 0.283
12 | COc1ccccc1CN1C(=O)c2ccccc2[C@@H](C(=O)NC(C)C)[C@@H]1c1ccc(CO)cc1 | 0.0251
13 | [N-]=[N+]=NCc1ccccc1[C@H]1OC(c2ccc(OCCCO)cc2)=N[C@@]1(CCS(=O)(=O)c1ccccc1)C(N)=O | 0.182
14 | C=CCOC(=O)[C@@H]1[C@H]2C(=O)O[C@H](c3ccccc3)[C@H](c3ccccc3)N2[C@H](c2ccc(OCCOC(=O)[C@H]3C[C@H]4C(=O)N[C@@H](CCCC[N+](C)(C)C)C(=O)N4[C@H]3c3ccc(O)cc3)cc2)[C@@]12C(=O)Nc1ccc(I)cc12 | 0.0623
15 | C=C(CCCC)/C(=C/C[C@@H](OC(C)=O)c1ccc(CO)o1)c1cc(C(=O)OC)ccc1OC | -0.0367
16 | CC(C)C(O)C1C=CC2C(=O)N(C)C(=O)C2N1N(c1ccccc1)c1ccccc1 (stereo not given) | 0.23
17 | C=CCNC(=O)[C@@H]1[C@H]2C(=O)O[C@H](c3ccccc3)[C@H](c3ccccc3)N2[C@H](c2ccc(OCCO)cc2)[C@@]12C(=O)N(C(=O)OCCOC)c1ccc(C#CC3=CCCCC3)cc12 | -0.426
18 | COCCOC(=O)N1C(=O)[C@@]2(c3cc(C#Cc4ccc(OC)cc4)ccc31)[C@H](C(=O)N1CCCCCCC1)[C@H]1C(=O)O[C@H](c3ccccc3)[C@H](c3ccccc3)N1[C@@H]2c1ccc(O)cc1 | -0.0501

Row | Structure (SMILES) | composite z-score
19 | COC(=O)Cn1c(C(=O)N2CCCC2)cc2c1C[C@H]1CN(C(=O)c3ccccc3)[C@@](Cc3ccc(F)cc3)(C(=O)OC)[C@@H]21 | 0.303
20 | NCCCCCNC(=O)[C@@H]1C[C@@H]2C(=O)N[C@@H](CCCCN)C(=O)N2[C@@H]1c1cccc(OCCO)c1 | -0.399
21 | Cc1ccc(S[C@]2(C(=O)NC(C)C)CC(=O)N(Cc3ccccc3C(F)(F)F)[C@@H]2c2ccc(CO)cc2I)cc1 | -0.126
22 | COCCOC(=O)N1C(=O)[C@@]2(c3cc(C#CC4(O)CCCCCC4)ccc31)[C@H](C(N)=O)[C@H]1C(=O)O[C@H](c3ccccc3)[C@H](c3ccccc3)N1[C@@H]2c1ccccc1OCCO | -0.229
23 | C=CC[C@H](OC(=O)Nc1ccc(OC)cc1)c1ccc(O)c2ccccc12 | -0.0872
24 | COCC(=C=CC[C@H](O)c1cccc(OCCO)c1)C[C@H](O)c1ccccn1 | -0.0453
25 | C=CC[C@@]1(C(=O)N2CCCCC2)N=C(c2ccc(OCCCO)cc2)O[C@@H]1c1ccccc1 | 0.454
26 | COCCCNC(=O)[C@@H]1c2ccccc2C(=O)N(Cc2ccccc2C(F)(F)F)[C@H]1c1ccc(CO)cc1 | -0.138
27 | COc1ccc([Si](C)(C)[C@H]2[C@H](CCO)O[C@@]3(C(=O)N(Cc4cccc(N5CCCCC5=O)c4)c4ccccc43)[C@@H]2C)cc1 | -0.031
28 | O=C1C[C@@](C(=O)NCC(F)(F)F)(c2ccc([N+](=O)[O-])cc2)[C@@H](c2ccc(CO)cc2)N1C1CCCCC1 | -0.209
29 | COC(=O)[C@@]1(Cc2ccc(OC)cc2)[C@H]2c3cc(C(=O)N(C)C)n(CCc4c[nH]c5ccc(O)cc45)c3C[C@H]2CN1C(=O)c1ccccc1 | 0.201
30 | CC(C)c1ccc(NN2C(C(O)c3ccco3)C=CC3C(=O)N(c4ccccc4)C(=O)C32)cc1 (stereo not given) | -0.0026
31 | COC(=O)[C@@]1(Cc2ccc(OC)cc2)[C@H]2c3cc(C(=O)N(C)C)n(Cc4nc5ccccc5[nH]4)c3C[C@H]2CN1C(=O)c1ccccc1 | 0.382
32 | CN1C(=O)[C@@]2(CCS(=O)(=O)c3ccccc3)N=C(c3ccc(OCCCO)cc3)O[C@H]2c2ccccc21 | 0.205
33 | O=C1O[C@@H](c2ccccc2)[C@@H](c2ccccc2)N2[C@@H](c3ccc(O)cc3)[C@]3(C(=O)Nc4ccccc43)[C@@H](C(=O)Nc3nc4ccccc4s3)[C@H]12 | -0.0045
34 | CC(C)NC(=O)[C@@]1(C)c2ccccc2C(=O)N(C(C)C)[C@H]1c1ccc(CO)cc1 | 0.0982
35 | COC(=O)[C@@]1(Cc2ccccc2)[C@H]2c3cc(C(=O)N4CCCC4)[nH]c3C[C@H]2CN1C(=O)c1ccccc1 | -0.247
